Laboratory results from PubChem BioAssay AID565 (University of Pittsburgh Molecular Library Screening Center, 2006).
Out of some 65,000 compounds screened, about 1,200 (1.8%) were called active. This is one part of a sample in which actives are shown more often than they occur. Values without a mark were called inactive. Cut-off read from the data, not from the text of the source: active = inhibition above about 50%; inactive = the rest.

Target: Gag-Pol polyprotein (Human immunodeficiency virus type 1 group M subtype B (isolate HXB2)) (UniProt P04585)
Assay: HIV-1 RT RNase H inhibitors, primary screen, biochemical, fluorescence (AID 565)
Settings: RT-RNase H RNA/DNA duplex cleavage, at 10 µM, active compounds read high

| Compound | inhibition |
| --- | --- |
| CC(=O)Oc1cccc(N2C(=O)CC(Nc3ccc(N4CCOCC4)cc3)C2=O)c1 (stereo not drawn) | 2.32% |
| COC(=O)c1cccc(NC(=O)CSc2nc(C)cc(=O)[nH]2)c1 | -4.06% |
| CCOC(=O)N1CCC(NC(=O)c2cnn3ccccc23)CC1 | -4.53% |
| Oc1ccc2nc(Cc3ccccc3)[nH]c2c1 | -7.13% |
| Cc1ccc(Cn2nnnc2CN2CCC(n3nnc4ccccc43)CC2)cc1 | 68.7% (active) |
| CCOc1ccccc1/C=c1\sc2nc(-c3ccco3)nn2c1=O | 33.7% |
| Cc1ccc(C(=O)COc2cccc(NC(=O)c3ccco3)c2)cc1 | 9.47% |
| CCc1ccccc1NC(=O)CSc1nnc([C@@H](NC(=O)OC(C)(C)C)C(C)C)o1 | -2.47% |
| CCOC(=O)c1sc(NC(=O)C(CC)Sc2nccn2C)nc1C (stereo not drawn) | 7.42% |
| CC(=O)CCS(=O)(=O)c1ccc(C)c(C)c1 | -10.6% |
| CCOC(=O)CSc1nc2c(c(=O)n(C)c(=O)n2C)n1Cc1ccccc1F | -12.1% |
| O=C(Nc1nc(-c2ccc3c(c2)OCO3)cs1)c1ccncc1 | -9.11% |
| O=C(NCc1ccccn1)c1ccc2nc(-c3ccco3)c(-c3ccco3)nc2c1 | 87.7% (active) |
| COc1ccc(COC(=O)c2n[nH]c3ccccc23)cc1F | -42.8% |
| CCN(CC)P(=O)(/C(Cl)=C\Nc1c(C)n(C)n(-c2ccccc2)c1=O)N(CC)CC | -5.1% |
| O=C(CN1CCN(CC(=O)Nc2ccc3c(c2)OCO3)CC1)Nc1ccc(F)cc1 | -10.3% |
| CCOC(=O)CSc1nnc(CNC(=O)c2cccs2)n1-c1ccccc1 | -126% |
| COCc1cc(C)nc(Nc2cc(C)ccc2C)c1C#N | -17% |
| COc1ccccc1NC(=O)C1=C(C)NC2=C(C(=O)CCC2)C1c1ccc(C)o1 (stereo not drawn) | -19.4% |
| COc1cc(C(=O)Nc2nccs2)cc(OC)c1OC | -12.7% |
| CCOC(=O)c1c(NC(=O)c2cccs2)sc(C)c1C | -2.71% |
| Cc1cccn2c(=O)c3cc(C(=O)NCc4ccccn4)n(C)c3nc12 | -10.5% |
| N#Cc1ccccc1-n1c(N)c(C(=O)N2CCCC2)sc1=S | 68% (active) |
| CC(=O)Nc1nonc1-c1nc2ccccc2n1Cc1ccccn1 | -10.2% |
| COc1ccc(Cl)cc1NC(=O)c1oc(C)nc1C | 12.9% |

| Compound | inhibition |
| --- | --- |
| O=C(NCCCN1CCN(Cc2ccccc2)CC1)C1CCN(S(=O)(=O)N2CCCC2)CC1 | -16.5% |
| CCN(CC)CCCNC(=O)c1cc(-c2cccc(Cl)c2)on1 | -16% |
| Cc1cccc(NC(=O)CSc2nnc(CCCCCNC(=O)OC(C)(C)C)o2)c1C | -13.1% |
| CCCC(=O)N1CCc2[nH]c3ccccc3c2C1 | 51.2% (active) |
| CCCc1nc2ccccc2c(=O)n1/N=C/c1ccc(O)c(O)c1 | 88.4% (active) |
| CCc1c(C)sc(NC(=O)c2ccc(Br)o2)c1C(=O)OC | -67.1% |
| CN(c1ccccc1)c1ccc(/C=c2\s/c(=C(/C#N)C(=O)C(C)(C)C)n(Cc3ccco3)c2=O)cc1 | 71.8% (active) |
| COCCCNC(=O)COc1cc(C)c(Cl)c(C)c1 | -96.5% |
| CCC1(C)Cc2c(sc3nc4n(c(=O)c23)CCCS4)CO1 (stereo not drawn) | -2.87% |
| CCc1ccc2oc(-c3ccc(N)cc3)nc2c1 | -12.6% |
| COc1ccc(OCCCON2C(=O)c3ccccc3C2=O)cc1 | -68.1% |
| COC(=O)C1=C(C)NC(=O)NC1/C=C/c1ccccc1 (stereo not drawn) | -63.7% |
| O=c1c2ccccc2nnn1CSc1nc2sc3c(c2c(=O)n1CC1CCCO1)CCC3 (stereo not drawn) | -3.16% |
| CCCc1nnc(NC(=O)c2cc(OC)cc(OC)c2)s1 | 4.61% |
| Cc1ccc2c(c1)sc1ncc(NC(=O)c3ccccc3)c(=O)n12 | 68.4% (active) |
| Cc1ccc(-n2c(N)c(C(=O)N3CCOCC3)sc2=S)c(C)c1 | 79.7% (active) |
| CCCc1nc2ccccc2c(=O)n1NC(=O)c1c(O)c2ccccc2[nH]c1=O | -19.6% |
| COc1ccccc1Cn1c(=S)[nH]c2cc(C(=O)N3CCN(C)CC3)ccc2c1=O | -5.95% |
| CCN(CC)S(=O)(=O)c1ccc2nc(CSc3nnnn3-c3ccc(O)cc3)[nH]c2c1 | 10.6% |
| COCC(=O)Nc1nnc(COc2ccccc2)s1 | -3.37% |
| Cc1cnc(NC(=O)CSc2nnc(-c3ccc(Cl)cc3Cl)n2N)s1 | 70.1% (active) |
| CC(=O)Nc1ccc(-c2nn3c(C)nnc3s2)cc1C | -4.83% |
| Cc1noc(NS(=O)(=O)c2ccc(N3CC(O)=C(c4ccccc4)C3=N)cc2)c1C | -3.39% |
| CCc1nnc(NC(=O)CSc2nnc(COc3ccc(C#N)cc3)n2-c2ccccc2)s1 | 60.1% (active) |
| Cc1cc(Nc2ccccc2)n(C(=O)c2ccc(N)cc2)n1 | -17.6% |

| Compound | inhibition |
| --- | --- |
| O=C(CN1CCOCC1)Nc1c(-c2ccccc2)c2cc(Br)ccc2[nH]c1=O | 9.93% |
| CCOc1ccc2[nH]c(=O)c(CN(CCCO)C(C)=O)cc2c1 | 84.7% (active) |
| Cc1ccc(S(=O)(=O)Cn2nnnc2CN2CCN(Cc3ccc4c(c3)OCO4)CC2)cc1 | 1.61% |
| Cn1c(=O)[nH]c(=O)c2c1nc(CN(Cc1ccccc1)Cc1ccccc1)n2CCN1CCOCC1 | -6.59% |
| Cc1cc(C)nc(SCc2nnc(SCC(=O)Nc3ncc(C)s3)n2Cc2ccco2)n1 | -40.5% |
| CN(C)c1cc(N)c2ccccc2n1 (tested in a mixture with another compound) | -10% |
| COCCNC(=O)C(c1ccc(C)o1)N(Cc1ccccc1)C(=O)Cn1nnc2ccccc21 (stereo not drawn) | 5.47% |
| COc1ccc(Nc2oc(-c3ccccc3Cl)nc2C#N)cc1 | 54.5% (active) |
| Cc1nnc(SCCCn2c(N3CCCCC3)nc3c2c(=O)[nH]c(=O)n3C)s1 | -3.25% |
| COC(=O)c1ccc2c(=O)n(CC3CCCO3)c(=S)[nH]c2c1 (stereo not drawn) | 0.2% |
| CCOC(=O)CNC(=O)c1nn(-c2cccc(OC)c2)c(=O)c2ccccc12 | -9.52% |
| N#CCSc1nc2ccccc2c(=O)n1-c1ccccc1 | -15% |
| COc1c(C)cccc1C(=O)Nc1cc(Cl)ccc1N1CCOCC1 | -7.75% |
| CCCC(NS(=O)(=O)c1ccc(OC)cc1)C(=O)O (stereo not drawn) | -5.87% |
| Cc1cnc(NC(=O)CSc2nnc(-c3ccccc3)n2Cc2ccccc2)s1 | -0.4% |
| CC(C)CNC(=O)C1CCCN(S(=O)(=O)c2ccc(-n3cnnn3)cc2)C1 (stereo not drawn) | 55.3% (active) |
| CCOCCCNC(=O)Cc1cc(=O)[nH]c(=O)[nH]1 | 5.5% |
| COC(=O)N(c1ccc(OC)cc1)P1(=S)OCCC(C)O1 (stereo not drawn) | 94.7% (active) |
| N#Cc1ccc(OCCN2C(=O)NC3(CCSC3)C2=O)cc1 (stereo not drawn) | -7.99% |
| COc1ccccc1CNC(=O)CCCn1c(=O)c2ccccc2n(CC(=O)NC2CCCC2)c1=O | -18.8% |
| CCOC(=O)Cn1c(CN(Cc2ccccc2)Cc2ccccc2)nc2c1c(=O)[nH]c(=O)n2C | -4.21% |
| Cc1ccc(NC(=O)c2nc[nH]c2C(=O)N2CCCCC2)c(C(=O)c2ccccc2)c1 | 2.94% |
| COc1ccc(NC(=O)CN2CCN(S(=O)(=O)c3ccc(F)cc3)CC2)cc1Cl | -9.57% |
| COc1ccc(N2CCN(C(=O)CSc3nc4cc(OC)c(OC)cc4cc3C#N)CC2)cc1 | 36.4% |
| Cc1cccc(-n2c(C)nc3cc(C(=O)N4CCC5(CC4)OCCO5)ccc32)c1 | 3.01% |

| Compound | inhibition |
| --- | --- |
| Cn1c(CNc2nc(-c3ccccc3)cs2)nnc1SCC(=O)c1ccccc1 | -5.65% |
| c1cnn(-c2cc(N3CCOCC3)ncn2)c1 | -2.75% |
| CC(C)(C)NC(=O)C(c1ccco1)N(Cc1ccc2c(c1)OCO2)C(=O)Cn1nnc2ccccc21 (stereo not drawn) | 9.38% |
| Nc1cc(=O)nc(SCc2ccccc2)n1Cc1ccco1 | -80.9% |
| CN1CCN(c2nc3c(c(=O)[nH]c(=O)n3C)n2Cc2cccc3ccccc23)CC1 | -0.99% |
| Cc1nc2nc(COc3ccccc3)[nH]n2c(=O)c1C | -3.44% |
| C/C(=N\O)C1(C)N(O)C(C)(C)C(c2ccc(Br)cc2)=[N+]1[O-] (stereo not drawn) | -4.23% |
| N#Cc1ccc(COC(=O)Cn2nnc(-c3ccccc3)n2)cc1 | -12.9% |
| CCOC(=O)Cn1c(N)c(C(=O)OC)sc1=S | 56.2% (active) |
| O=C(Nc1ccc(-c2nnc(-c3ccccc3)o2)cc1)c1ccc(Br)o1 | -4.57% |
| N#Cc1c(N)sc2c1CCN(C(=O)OCc1ccccc1)C2 | 52% (active) |
| CCN(CC)CCCN1C(=O)C(=O)/C(=C(/O)c2c(C)nc3ccccn23)C1c1ccc(C)o1 (stereo not drawn) | -7.5% |
| Cc1ccc(-c2nn(-c3ccccc3)cc2CN(Cc2ccccc2)C(=O)CCC(=O)O)o1 | 81.7% (active) |
| CCOC(=O)c1ccc(CS(=O)c2ccc(Cl)cc2)o1 (stereo not drawn) | -8.12% |
| COc1ccc(-c2nn3c(-c4ccccc4)nnc3s2)cc1OC | -38.4% |
| NC(=O)Cn1c(=O)oc2ccccc21 | 96.3% (active) |
| COc1cccc(-c2nnc(NC(=O)c3ccc(S(=O)(=O)N(CC(C)C)CC(C)C)cc3)o2)c1 | 65.7% (active) |
| O=C(NCCC1=CCCCC1)C1CCN(Cc2cnn(-c3ccccc3)c2-n2cccc2)CC1 | -3.34% |
| CCOC(=O)C(C(=O)OCC)C(C#N)c1ccccc1 (stereo not drawn) | -13.1% |
| CCc1ccc2oc(=O)cc(CN3CCCCC3C)c2c1 (stereo not drawn) | -13.3% |
| COc1ccc(CCNC(=O)c2ccc3c(c2)NC(=O)C(N2CCOCC2)S3)cc1OC (stereo not drawn) | -10.7% |
| N#C/C(=C1\CCCN1)c1nc(-c2ccccc2)cs1 | -34% |
| COc1ccc(C2C(C#N)=C(N)Oc3n[nH]c(C)c32)cc1CN1CCN(c2ccc(F)cc2)CC1 (stereo not drawn) | -5.93% |
